# Screens (PubChem BioAssay)
# An excerpt weighted towards active compounds, which were near 9.8% of everything screened.
# ALDH1A1 inh = qHTS Assay for Inhibitors of Aldehyde Dehydrogenase 1 (ALDH1A1); Aldehyde dehydrogenase 1A1 (Homo sapiens), P00352; Purified ALDH1A1, NADH fluorescence, propionaldehyde substrate; Potency, µM (top dose mostly 75.3 µM), for inactives: at the top dose activity, negative = inhibition, actives largely listed as inhibitors; hit rate 7.3% among 220,000; AID 1030, 2008;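 further: potency means the concentration at half of the fitted maximal effect; plate controls were no enzyme wells and a reference inhibitor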
# KDM4E inh = qHTS Assay for Inhibitors of Human Jumonji Domain Containing 2E (JMJD2E); Lysine-specific demethylase 4E (Homo sapiens), B2RXH2; JMJD2E catalytic domain, FDH-coupled NADH fluorescence (FDH is formaldehyde dehydrogenase); Potency, µM (top dose mostly 57.1 µM), for the others: at the highest dose activity change, negative = inhibition, hits mostly inhibitors; hit rate 1.6% among 230,000; AID 2147, 2009;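 further: potency means the concentration at half of the fitted maximal effect; 0% = wells with enzyme and -100% = buffer wells without enzyme; nearly all actives have a fitted effect of over 50% in size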
# Target sequence (B2RXH2 1-337 limits assumed): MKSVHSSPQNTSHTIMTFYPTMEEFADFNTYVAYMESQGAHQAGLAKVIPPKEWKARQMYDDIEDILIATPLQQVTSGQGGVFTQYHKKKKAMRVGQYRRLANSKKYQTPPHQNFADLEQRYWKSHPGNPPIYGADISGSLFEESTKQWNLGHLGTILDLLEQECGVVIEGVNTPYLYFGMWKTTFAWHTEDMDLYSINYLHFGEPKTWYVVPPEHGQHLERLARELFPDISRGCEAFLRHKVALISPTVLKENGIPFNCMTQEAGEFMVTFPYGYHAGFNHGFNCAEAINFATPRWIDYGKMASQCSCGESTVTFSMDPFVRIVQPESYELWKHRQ
# HTT aggregate = qHTS Multiplex Assay to Identify Dual Action Probes in a Cell Model of Huntington: Aggregate Formation (GFP). PC12 HttQ103-GFP aggregates, Acumen cytometry, 40 h. Potency, µM (titrated, usually from 46.1 µM), for inactives: top-dose activity change, negative = inhibition, actives largely listed as inhibitors. hit rate 1.1% among 220,000. AID 1688, 2009; active means well fitted curve in the direction sought with a large enough effect; inconclusive means small, poorly fitted or top-dose-only effect, or another doubt; inactive means no such curve, though single readings can be large; an effect the other way counts as inactive or inconclusive; further: potency means the concentration at half of the fitted maximal effect; on the % scale 0 is the no-effect control and ±100 the full control effect; nearly all actives have a fitted effect of over 60% in size
#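 Inducible Q103 Huntingtin exon 1–GFP PC12 line, 1500 cells/well in phenol red free DMEM with 5% equine and 5% calf serum. Tebufenozide 100 nM induced expression; compounds titrated; aggregates quantified by cytometry.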
# HTT ATP protect = qHTS Multiplex Assay to Identify Dual Action Probes in a Cell Model of Huntington: Cytoprotection (ATP) | Potency, µM (series often up to 56.4 µM), inactives show cytoprotection (ATP increase), usual class: activators | PC12 HTT-Q103 induced, cytoprotection, ATP luminescence, 40 h | hit rate 0.14% among 230,000; active means well fitted curve in the direction sought with a large enough effect; inconclusive means small, poorly fitted or top-dose-only effect, or another doubt; inactive means no such curve, though single readings can be large; an effect the other way counts as inactive or inconclusive; further: potency means the concentration at half of the fitted maximal effect; % of control where 0% means no effect; nearly all actives have a fitted effect of over 45% in size
#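 Compounds were screened for protection of PC12 cells against cell death after tebufenozide induction (100 nM final) of mutant Huntingtin exon 1 (Q103) fused to GFP.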
# HPGD block = qHTS Assay for Inhibitors of HPGD (15-Hydroxyprostaglandin Dehydrogenase); 15-hydroxyprostaglandin dehydrogenase [NAD(+)] (Homo sapiens), P15428; hit rate 4.3% among 150,000; Potency, µM, inactives show at the top dose activity change, negative = inhibition, actives largely listed as inhibitors; purified HPGD, NADH fluorescence kinetic, PGE2 substrate; further: potency means the concentration at half of the fitted maximal effect; on the % scale 0 is the no-effect control and ±100 the full control effect
# Target sequence (P15428 whole entry, looked up): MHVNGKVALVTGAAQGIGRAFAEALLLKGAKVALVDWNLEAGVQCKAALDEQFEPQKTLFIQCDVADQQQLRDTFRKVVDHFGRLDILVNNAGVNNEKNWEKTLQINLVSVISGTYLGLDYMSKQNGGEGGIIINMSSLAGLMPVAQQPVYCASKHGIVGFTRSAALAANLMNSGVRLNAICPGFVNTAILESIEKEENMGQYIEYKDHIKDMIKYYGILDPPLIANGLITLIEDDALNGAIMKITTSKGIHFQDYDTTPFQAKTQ
#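 NADH formation kinetics: reaction with 30 uM PGE2 and 1 mM NAD+ (final), 20 nM enzyme, Tris-HCl pH 8 with Tween 20, after 15 min compound preincubation at room temperature. Fluorescence change, last versus first of five reads.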
# CBFb-RUNX1 inh = qHTS Assay for Compounds Blocking the Interaction Between CBF-beta and RUNX1 for the Treatment of Acute Myeloid Leukemia; AlphaScreen CBFb-His/RUNX1-biotin binding, biochemical; Potency, µM (highest dose often 59.8 µM), inactives show at the highest dose activity, negative = inhibition, actives largely listed as inhibitors; 230,000 tested, under 10 active; AID 1477, 2009; active means well fitted curve in the direction sought with a large enough effect; inconclusive means small, poorly fitted or top-dose-only effect, or another doubt; inactive means no such curve, though single readings can be large; an effect the other way counts as inactive or inconclusive; further: % of control where 0% means no effect
#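 AlphaScreen binding: CBFb-His and RUNX1-biotin (30 nM each) preincubated 20 min, compound added for 15 min, then nickel and streptavidin beads for 90 min, all at room temperature. Disruption of the interaction by any mechanism counts as activity.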
# Numbers without * were called inactive; u = inconclusive; x = not tested or not shown; [ ] = dose if it differs, or a comment. Unless noted, the call rests on the fitted dose curve; in most records, active means well fitted inhibition curve with a large enough effect (not every such curve was filed as active); inconclusive means small, poorly fitted or top-dose-only effect, or another doubt; inactive means no such curve, though single readings can be large or run the other way.
SMILES,ALDH1A1 inh,KDM4E inh,HTT aggregate,HTT ATP protect,HPGD block,CBFb-RUNX1 inh
COc1cccc2cc(C(=O)CC3(O)C(=O)N(Cc4ccccc4)c4ccccc43)c(=O)oc12 (stereo not drawn),0.0891µM*,-3.4%,23.6%,-9.3%,-1.3%,-1.2%
CN(C(=O)COc1ccc(S(=O)(=O)N2CCOCC2)cc1[N+](=O)[O-])C1CCS(=O)(=O)C1 (stereo not drawn),12.6µM*,u,0.6%[9.22 µM],-0.8%[10 µM],x,12.4%
COc1ccc(-n2c(C)c([N+](=O)[O-])c3ccc(O)c(CN4CCCCC4)c32)cc1,u,-6.7%,10µM*,-7.0%,-16.4%,-25.6%
COC(=O)c1ccc(CSc2nnc(-c3ccccc3)n2C)o1,-10.4%,7.1%,-1.0%,-7.9%[10 µM],x,10.1%
Fc1cccc(Cc2noc(CN3CCN(C4CCc5ccccc5C4)CC3)n2)c1 (stereo not drawn),0.1%,u,10.2%[9.22 µM],-1.7%[10 µM],x,2.3%
CC(C)(C)C(=O)NC(=S)NCCc1ccccc1,28.2µM*,-1.7%,4.4%,-26.9%,-9.5%,4.8%
CCOC(=O)C1C(=O)NC(C)C1c1ccccc1 (stereo not drawn),3.3%,2.8%,-7.4%,10.8%,-0.3%,4.0%
Cn1c(-c2ccc(Br)cc2)cnc1NCc1cccnc1,10µM*,u,-7.6%,20.1%,-8.2%,2.4%
CCC1CCCCN1C(=O)Cn1c(C(=O)OC)cc2ccsc21 (stereo not drawn),-8.3%,-2.5%,-0.2%,-3.8%,-9.9%,4.1%
O=C(c1ccccc1)N1CCN(c2ccc(Cl)cc2)CC1,14.1µM*,-1.3%,-0.3%[9.22 µM],-11.8%,-27.7%,-4.1%
CC1CCCC(NC(=O)Cc2ccc(Br)cc2)C1C (stereo not drawn),-7.9%,6.9%,-10.5%,28.0%[1.9 µM],15.8µM*,12.9%
CNC(=O)NC(=O)COC(=O)c1ccc(-n2c(C)ccc2C)cc1,-5.5%,12.6µM*,u,3.7%[10 µM],x,u
O=C(CN1CCN(c2ccc(Cl)cc2)CC1)c1ccc2c(c1)OCO2,8.91µM*,u,9.4%,-17.3%,-6.9%,-3.1%
O=C(O)CCc1ccc(-c2ccccc2)o1,3.55µM*,-27.2%,u,-86.2%[10 µM],-25.3%,2.8%
C#CCN1C(=O)C(O)(CC(=O)c2cccc(OC)c2)c2ccccc21 (stereo not drawn),1.58µM*,-6.7%,0.3%,37.9%[10 µM],-10.2%,2.9%
CCCCCSc1nnc(N)s1,x,7.0%,-9.3%[9.22 µM],9.2%[10 µM],x,10.0%
COc1ccccc1-n1c(SCC(=O)O)nnc1-c1ccc(S(=O)(=O)N2CCCCC2)cc1,12.6µM*,-21.6%,-16.7%,-2.1%,u,4.7%
Cc1ccc2oc(=O)c3cc(C(=O)NCc4ccco4)sc3c2c1,u,u,-0.4%,-20.9%,-29.9%,4.3%
CCOC(=O)NC(=O)COC(=O)c1ccc(O)cc1,6.8%,-2.9%,-10.9%,-47.8%,x,0.0%
CC(C)(C)OC(=O)NCCCCCc1nnc(SCc2ccccc2)o1,x,-20.7%,-6.6%[9.22 µM],-10.7%[10 µM],x,19.0%
COc1cccc(Oc2ccc(N/C=C/C(=O)C(C)(C)C)cc2)c1,10µM*,-5.5%,7.2%,x,-26.0%,6.6%
CC1=C(O)C(=O)OC1c1c(Cl)cccc1Cl (stereo not drawn),x,-3.7%,7.0%[9.22 µM],20.4%[10 µM],x,7.2%
Cn1c(=O)c2c(SCC(=O)N3CCC(Cc4ccccc4)CC3)nc(C3CC3)nc2n(C)c1=O,x,x,x,4.1%,x,x
O=C(C1CCC1)N1CCc2cc(S(=O)(=O)NC3CCCc4ccccc43)ccc21 (stereo not drawn),-8.9%,6.9%,-21.4%,-9.8%,u,0.3%
Fc1ccc(C2NC(=S)NC3=C2N2CCC3CC2)cc1 (stereo not drawn),14.1µM*,0.6%,23.1%,0.4%,-5.1%,-8.5%
SMILES,ALDH1A1 inh,KDM4E inh,HTT aggregate,HTT ATP protect,HPGD block,CBFb-RUNX1 inh
Cc1cc(Br)ccc1SCC(=O)OCC(=O)NC1CCCC1,-7.9%,-1.5%,23.4%,-32.3%,x,-3.7%
Cc1ccccc1NC(=O)CN1C(=O)S/C(=C\c2cccn2-c2cccc(C(=O)O)c2)C1=O,u,-13.3%,13.2%,0.3%,28.2µM*,-7.5%
O=C(NCCCN1CCOCC1)c1ccc(CNS(=O)(=O)c2ccc(Br)cc2)cc1,22.4µM*,-2.1%,-2.5%,x,-9.6%,-2.4%
C=CCC(C)(Nc1ccccc1)C(=O)OCC (stereo not drawn),-6.4%,-3.2%,x,-12.2%,-6.6%,-1.6%
CN1CCN(C(=O)CCCOc2ccc(Cl)cc2Cl)CC1,u,0.3%,2.3%,-65.7%,20µM*,4.7%
Nc1nc(C(F)(F)F)cc(=O)n1N,17.8%,-1.4%,13.4%,14.8%,x,10.7%
O=C(O)CCS(=O)(=O)c1ccccc1Cl,9.1%,-4.6%,7.8%,2.5%[10 µM],x,4.2%
CC1CC(=O)C2=C(C1)OC(N)=C(C#N)C2c1coc2ccccc2c1=O (stereo not drawn),17.8µM*,-8.3%,6.6%,9.2%[1.9 µM],-6.6%,3.8%
COCC(C)NC(=O)CCS(=O)(=O)c1nc(-c2ccc(OC)cc2)cc(C(F)(F)F)n1 (stereo not drawn),-8.6%,u,u,-23.3%[1.9 µM],-26.3%,7.9%
Cc1cccc(NC(=O)CSc2nc3nc4c(cc3c(=O)n2-c2ccccc2)CCCC4)c1,u,-13.8%,14.2%,5.3%[10 µM],-25.0%,3.6%
CSC1=NCCN1C(=O)c1ccc2c(c1)OCO2,11.2µM*,6.2%,7.4%,-16.3%,x,5.9%
